GDH-TPI counter-1: GDH-TPI coupling enzyme inhibitors, primary screen, artefact control for M. tuberculosis FBA inhibitor project, biochemical, absorbance, full deck | GDH-TPI coupled enzyme counterscreen, NADH absorbance | inhibition, % at 4.8 µM | actives 1.2% (n = 360,000); in the data active = inhibition above about 30%
Mtb betalactam: beta-lactam sensitization of Mtb H37Rv, H37Rv. M. tuberculosis H37Rv growth with meropenem, percent inhibition. inhibition, % at 25 µM. actives 0.27% (n = 330,000). AID 434955, 2010; call rule not given here;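 note: growth measured after seven days incubation then overnight dye step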
RecA intein inh: Mtb RecA intein splicing inhibitors, primary screen, biochemical, fluorescence, HTS. cell-free RecA intein splicing. inhibition, % (test concentration not listed). actives 0.75% (n = 290,000). AID 2221, 2009; in the data active = inhibition above about 30%
Target sequence (P9WHJ3 whole entry, looked up): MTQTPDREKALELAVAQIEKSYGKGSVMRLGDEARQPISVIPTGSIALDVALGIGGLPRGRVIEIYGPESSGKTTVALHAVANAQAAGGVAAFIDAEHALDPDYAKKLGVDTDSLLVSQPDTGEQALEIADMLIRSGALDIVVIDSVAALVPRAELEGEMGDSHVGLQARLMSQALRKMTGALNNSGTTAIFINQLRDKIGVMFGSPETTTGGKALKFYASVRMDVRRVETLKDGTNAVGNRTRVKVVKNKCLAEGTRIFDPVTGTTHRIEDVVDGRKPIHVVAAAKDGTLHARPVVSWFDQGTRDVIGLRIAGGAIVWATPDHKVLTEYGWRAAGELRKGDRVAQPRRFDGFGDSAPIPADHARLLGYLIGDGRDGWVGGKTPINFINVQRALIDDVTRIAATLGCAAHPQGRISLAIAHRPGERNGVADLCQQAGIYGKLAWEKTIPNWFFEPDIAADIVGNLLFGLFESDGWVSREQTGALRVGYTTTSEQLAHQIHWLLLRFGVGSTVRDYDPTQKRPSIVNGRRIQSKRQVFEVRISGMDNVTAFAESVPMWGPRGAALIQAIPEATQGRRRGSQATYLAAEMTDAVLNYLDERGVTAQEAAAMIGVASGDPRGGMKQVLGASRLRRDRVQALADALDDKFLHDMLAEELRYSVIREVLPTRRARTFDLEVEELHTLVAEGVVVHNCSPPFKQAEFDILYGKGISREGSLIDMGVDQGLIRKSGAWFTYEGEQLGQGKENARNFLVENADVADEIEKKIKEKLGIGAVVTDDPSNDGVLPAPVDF
CCHFV vOTU inh: CCHFV vOTU protease inhibitors, primary screen, biochemical, Pep-AMC substrate, fluorescence. inhibition, % at 11.5 µM. actives 0.55% (n = 370,000). AID 651958, 2012; in the data active = inhibition above about 30%
Mtb FBA inh: Mtb FBA enzyme inhibitors, primary screen, biochemical, fluorescence, strain H37Rv | Fructose-bisphosphate aldolase (Mycobacterium tuberculosis (strain ATCC 25618 / H37Rv)), … | purified M. tuberculosis FBA, fluorescence read-out | inhibition, % at 1 µM | actives 2.3% (n = 360,000) | AID 588726, 2011
Mtb FBA confirm: M. tuberculosis aldolase blockers, biochemical, fluorescence, strain H37Rv, confirmation | shares compounds with Mtb FBA inh | actives 78% (n = 5,600) | purified M. tuberculosis FBA, fluorescence read-out | inhibition, % at 1 µM
GDH-TPI counter-2: GDH-TPI coupling enzyme inhibitors, artefact control for M. tuberculosis FBA inhibitor project, biochemical, fluorescence, high throughput. GDH-TPI coupled enzyme counterscreen. actives 81% (n = 5,600). inhibition, % at 1 µM. shares compounds with Mtb FBA inh; in the data active = inhibition above about 10%
Numbers stand for hits; i = inactive; nt = no result given; + = active, no number. Sampled rows, rich in hits. Any-hit rate of the full collection: about 4.2%. Cut-off read from the data, not from the text of the source, unless noted: active = inhibition above about 27%; inactive = the rest.

SMILES | GDH-TPI counter-1 | Mtb betalactam | RecA intein inh | CCHFV vOTU inh | Mtb FBA inh | Mtb FBA confirm | GDH-TPI counter-2
O=C1NC(=O)N(c2ccc(F)cc2)C(=O)/C1=C/c1ccc(N2CCOCC2)cc1 | i | i | i | i | i | nt | nt
O=[N+]([O-])c1cc(C=NN2CCN(Cc3ccccc3Cl)CC2)ccc1Cl | nt | nt | nt | i | nt | nt | nt
CCN(CC)CCN1C(=O)c2ccccc2NC1c1cccc(F)c1 (stereo unspecified) | i | i | i | i | 50.6 | 27.3 | 21.3
Cc1ccc(S(=O)(=O)Nc2cccc(C(=O)NCc3ccc(S(N)(=O)=O)cc3)c2)cc1 | i | i | i | i | 26.9 | 155.8 | 128.3
O=C(N[C@H](C(=O)N1CCC[C@H]1C(=O)NCCc1ccccc1Cl)c1ccccc1)c1ccc(Cl)c(Cl)c1 | nt | nt | nt | i | nt | nt | nt
O=C(COC(=O)c1ccccc1C(=O)c1ccccc1)Nc1cccc([N+](=O)[O-])c1 | i | i | i | i | 55 | 85 | 74
O=C(NC1CCCCN(Cc2cccc(C(F)(F)F)c2)C1=O)c1ccc(COc2ccccc2)cc1 (stereo unspecified) | nt | nt | nt | i | nt | nt | nt
Cc1cccn2c(=O)c3cc(C(=O)NCC4CCCO4)c(=N)n(CCc4ccccc4)c3nc12 (stereo unspecified) | i | i | i | i | 108.7 | 75.7 | 63.6
COc1ccc(-n2c(SCC(=O)Nc3ccc(S(=O)(=O)Nc4nccs4)cc3)nnc2-c2ccco2)cc1 | nt | nt | nt | i | nt | nt | nt
O=C1CSc2ccc(C(=O)N3CCCC(C(=O)N4CCOCC4)C3)cc2N1 (stereo unspecified) | nt | nt | nt | i | nt | nt | nt
Cc1cc(O)cc(=O)n1-c1cc(Cl)cc(Cl)c1 | nt | nt | nt | i | nt | nt | nt
CCCCn1c(-c2cccnc2)nc2cc3[nH]c(=O)c(C(C)C)nc3cc21 | 30.9 | i | i | i | 63.6 | + | 170.1
O=C(CSc1nc2ccccc2nc1N1CCOCC1)N1CCN(S(=O)(=O)c2cccc([N+](=O)[O-])c2)CC1 | nt | nt | nt | i | nt | nt | nt
COc1ccccc1COC(=O)N/C=C/c1ccco1 | i | i | i | i | 43 | 163 | 121
CCCC(CC)Sc1nc2c([nH]1)c(=S)n(C)c(=O)n2C (stereo unspecified) | i | nt | nt | i | i | nt | nt
CCc1ccc(N2C=C(C(=O)OC)C(c3ccccc3F)C(C#N)=C2N)cc1 (stereo unspecified) | nt | nt | nt | i | nt | nt | nt
O=C(NC1CC1)c1cc(-c2ccc(Br)cc2)nc2ccccc12 | i | i | nt | i | i | nt | nt
COc1cccc(OC(C)CCN2CCC(C(O)(c3ccccc3)c3ccccc3)CC2)c1 (stereo unspecified) | nt | nt | nt | i | nt | nt | nt
CN(C(=O)CSc1nc(N)c2c3c(sc2n1)CSC(C)(C)C3)c1ccccc1 | i | i | i | i | 30.8 | 61.4 | 49.3
Cc1cc(N2CCN(CC(C)(C)O)C[C@H]2C)ccc1N1CCN(CC(C)(C)O)[C@@H](C)C1 | nt | nt | nt | i | nt | nt | nt
COC(=O)C1=C(C)NC(=O)/C1=C\c1cc(C)n(-c2c(C)cccc2C)c1C | i | nt | i | i | i | nt | nt
O=C(COc1ccc2c(c1)oc(=O)c1ccccc12)NC(Cc1ccc(Cl)cc1)C(=O)O (stereo unspecified) | i | i | i | i | 74 | 186 | 132
Cc1c(C)c2c(C)[nH]nc2oc1=O | i | i | i | i | i | nt | nt
Cn1cc(CC(=O)Nc2ccc(Nc3cccnc3)c(Br)c2)c2ccccc21 | nt | nt | nt | i | nt | nt | nt
CC(=O)Oc1ccc(C2C3=C(CC(C)(C)CC3=O)Nc3cc4c(cc32)OCCO4)cc1 (stereo unspecified) | 43 | i | i | i | 47 | 72 | 63
CCCCNC(=O)C[C@H]1C[C@@]2(C(=O)OC)C(=C[C@H](COCc3ccccc3)O[C@@H]2C)N(CCC2=CCCCC2)C1=O | nt | nt | nt | i | nt | nt | nt
CC(c1ccccc1)n1c(S(=O)(=O)O)nc2ccccc21 (stereo unspecified) | i | i | i | i | i | nt | nt
c1ccc(C2=NN(c3ccccc3)CC2)cc1 | i | i | i | i | 48.5 | i | i
